From the supplement of paper PMC6555819

tested on: RARg:RXRa (NR concentration 270 nM, RXRa partner concentration 90 nM); experiment: PBM binding z-score (relative to random genomic background probes); higher = stronger binding; sequences stand for … in GC…GCGATTGACAGCGTAGAATGAAGG
How it was run: (§1)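 Binding z-scores were set against random background probes. The data came from custom Agilent 4×180K protein-binding microarrays carrying double-stranded probes with 34-nt variable regions, incubated 1 h with ligand-free nuclear receptor dimers. Partner-specific antibodies detected binding, and scanned fluorescence was regression-normalized.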

Sequence | PBM binding z-score
AATACAGGGCCACTAGGCCAGAGTAGGTACGAAT | 0.551
TCTTGTAAATCAGCAGGTTAAGAAAGCTGGCCAA | -0.0885
ACTATTAGTTGACTTAGGGCAACCGTTACGACGC | 0.618
CAAACTAGGTCCCGAAAGGTCAAAGTCGAATGAC | 5.77
CGTCCACGGTCAGCAGGTCAGTGAAAGCGACGTG | 2.99
ATCGAAAGGTCGGAGGTGAGTATACCCACCCGAA | 3.26
GCTTACGGGTCAAAGGTTATTGCATGAATAGAAT | 6.79
ATTCGGAGGACAAAGGTCAGAGCTACGCCAGTGA | 5.89
GGTAGCAGGCCATTTGGGTCACTCAATGACGGGC | 1.27
GATACAGGGTCAGCTCGAGGCCAGAGTATGGAAA | 6.05
GCTTGTAGATCAAGGTTAAGATAGACTAAGCTAA | 0.611
ACTATTAGATGAGACGAGGGCAACCGATAGGTTG | 0.879
AATACAGGGTCAACGTAGGCCAGAGTACGCACAG | 6.08
GCATGTAGGTAATACAAGGTGAAAGTCCGATTGT | 0.359
TCTATTAGTTGACGGGCAACCGACGAGTCCGTTT | 0.0549
GCTTTTAGATCAAGGTTAAGAAAGACTAAGCTAA | 0.483
TCGAGTAGGTTACCAATGGGGCATTCTGCTTTCT | 0.898
CCTAGCGGGCCAGGGTCACTCAAGCATTTCGCTT | 3.06
GCTTGTAGATCAAGGATAAGAAAGACTAAGCTAA | -0.352
ATATGTAGGTTAAGGGTCATCCAGGTTGGTTCGC | 5.45

Sequence | PBM binding z-score
ACAGACAGGTGAGTGAAGGTAACTCACCTGGACG | 0.343
CGAACTAGGTCAGAACAGGTCAGTGAAGGATGAT | 3.47
TCCATTAGTTGAAGGGCAACCGACGAGTCCGTTT | 0.679
CCTAGTTCGTCAAGGTCACACACGCTATAGGTAC | 4.84
CCTATTAGTTGACCACAAGGGCAACCGAAGCTCG | 1.15
CCTATTAGTTGACCATAAGGGCAACCGCAGCTCG | 1.05
TCTGCTAGGTCAGTTGGTAAGCTAACGAGCTGCC | 2.35
GCAGACAGGTGAAACGCAGGTAACTCAAGGTGGC | 0.907
CCTCGGAGGACAACAGGCGGTCAGAGCTGCCAGA | 1.07
TCTTGTAGATCAAAAGAGGTTAAGAAAGTGCGCT | 0.867
CCTACTGGGCCAAAAAGGTCATTGAAGCCGATAA | 4.98
CAAACTAGGTCACGGAAGGTCAAAGTCGAATGAC | 7.13
AGAATGAGGTTGTACGTAGATCAGGGAAGAAAGT | 0.15
GTATCAAGGTGAATAGGTCGTTGATGAGTAGGCG | 2.77
AGAACGAGGGCACGCTGAGATGATAGCAGAGTAG | 1.91
AGTCAAAGTTCATCTAGATAACGTAAGATATGCT | 5.31
CGAACTAGGTCAGAACAGGAGAGTGAAGGATGAT | 2.51
CAAACTAGGTGACCGGAAGGTCAAAGTCCGCATG | 5.38
ACAGACAGGTGAGTGAAGGAAACTCAGCTGGACG | -0.0497
ATCCCAAGGTGATCGTGAGGTCGTTGATACTAAC | 1.97

tested on: RARg homodimer (NR concentration 270 nM); experiment: as above
How it was run: as §1

Sequence | PBM binding z-score
AATACAGGGCCACTAGGCCAGAGTAGGTACGAAT | 0.711
TCTTGTAAATCAGCAGGTTAAGAAAGCTGGCCAA | -0.347
ACTATTAGTTGACTTAGGGCAACCGTTACGACGC | 0.892
CAAACTAGGTCCCGAAAGGTCAAAGTCGAATGAC | 5.09
CGTCCACGGTCAGCAGGTCAGTGAAAGCGACGTG | 3.3
ATCGAAAGGTCGGAGGTGAGTATACCCACCCGAA | 3
GCTTACGGGTCAAAGGTTATTGCATGAATAGAAT | 4.49
ATTCGGAGGACAAAGGTCAGAGCTACGCCAGTGA | 5.52
GGTAGCAGGCCATTTGGGTCACTCAATGACGGGC | 1.83
GATACAGGGTCAGCTCGAGGCCAGAGTATGGAAA | 4.74
GCTTGTAGATCAAGGTTAAGATAGACTAAGCTAA | 0.411
ACTATTAGATGAGACGAGGGCAACCGATAGGTTG | 1.09
AATACAGGGTCAACGTAGGCCAGAGTACGCACAG | 5.84
GCATGTAGGTAATACAAGGTGAAAGTCCGATTGT | 0.236
TCTATTAGTTGACGGGCAACCGACGAGTCCGTTT | -0.0135
GCTTTTAGATCAAGGTTAAGAAAGACTAAGCTAA | 0.485
TCGAGTAGGTTACCAATGGGGCATTCTGCTTTCT | 0.393
CCTAGCGGGCCAGGGTCACTCAAGCATTTCGCTT | 2.4
GCTTGTAGATCAAGGATAAGAAAGACTAAGCTAA | -0.0867
ATATGTAGGTTAAGGGTCATCCAGGTTGGTTCGC | 4.39

Sequence | PBM binding z-score
ACAGACAGGTGAGTGAAGGTAACTCACCTGGACG | 0.628
CGAACTAGGTCAGAACAGGTCAGTGAAGGATGAT | 4.34
TCCATTAGTTGAAGGGCAACCGACGAGTCCGTTT | 0.586
CCTAGTTCGTCAAGGTCACACACGCTATAGGTAC | 4.77
CCTATTAGTTGACCACAAGGGCAACCGAAGCTCG | 1.01
CCTATTAGTTGACCATAAGGGCAACCGCAGCTCG | 1.07
TCTGCTAGGTCAGTTGGTAAGCTAACGAGCTGCC | 3.32
GCAGACAGGTGAAACGCAGGTAACTCAAGGTGGC | 0.318
CCTCGGAGGACAACAGGCGGTCAGAGCTGCCAGA | 1.63
TCTTGTAGATCAAAAGAGGTTAAGAAAGTGCGCT | 0.449
CCTACTGGGCCAAAAAGGTCATTGAAGCCGATAA | 4.29
CAAACTAGGTCACGGAAGGTCAAAGTCGAATGAC | 7.4
AGAATGAGGTTGTACGTAGATCAGGGAAGAAAGT | 0.156
GTATCAAGGTGAATAGGTCGTTGATGAGTAGGCG | 1.78
AGAACGAGGGCACGCTGAGATGATAGCAGAGTAG | 2.21
AGTCAAAGTTCATCTAGATAACGTAAGATATGCT | 5.67
CGAACTAGGTCAGAACAGGAGAGTGAAGGATGAT | 3.2
CAAACTAGGTGACCGGAAGGTCAAAGTCCGCATG | 3.94
ACAGACAGGTGAGTGAAGGAAACTCAGCTGGACG | 0.189
ATCCCAAGGTGATCGTGAGGTCGTTGATACTAAC | 0.447
